About 2,000 (36%) of roughly 5,500 compounds were called active. About 18% were inconclusive and are not listed. Rule as the data show it: active = normalized growth mostly below about 0.91 (no sharp cut-off); inconclusive = no clear call, values can overlap the other calls; inactive = mostly above about 0.92. Some of the results follow.
Experiment: chemical genetic growth profiling, strain panel (AID 1159580);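 also: tested at 20 µM; growth read once vehicle control cultures reached saturation at 30 °C; 1 = growth at the plate median or of vehicle wells; lower values mean less growth of the strain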
Settings: growth OD

Measured: normalized growth

OCC(O)CN1CCN(c2ccccc2)CC1 (configuration not stated)
inactive: S. cerevisiae deletion strains, locus YJR075W, strain HOC1, stronger effect = lower value 0.987 | S. cerevisiae deletion strains, locus YKL009W, strain mrt4, stronger effect = lower value 1.01 | S. cerevisiae deletion strains, locus YKL068W, stronger effect = lower value 0.994 | S. cerevisiae deletion strains, locus YKL085W, strain MDH1 (second series), stronger effect = lower value 0.99 | S. cerevisiae deletion strains, locus YKL085W, strain MDH1, stronger effect = lower value 0.99 | S. cerevisiae deletion strains, locus YKL160W, strain elf1, stronger effect = lower value 0.958 | S. cerevisiae deletion strains, locus YKL190W, strain CNB1, stronger effect = lower value 1.01 | S. cerevisiae deletion strains, locus YKR001C, strain vps1, stronger effect = lower value 1 | S. cerevisiae deletion strains, locus YKR026C, strain gcn3, stronger effect = lower value 0.977 | S. cerevisiae deletion strains, locus YKR091W, strain srl3, stronger effect = lower value 0.982 | S. cerevisiae deletion strains, locus YLL001W, strain dnm1, stronger effect = lower value 0.988 | S. cerevisiae deletion strains, locus YLL026W, stronger effect = lower value 0.988 | S. cerevisiae deletion strains, locus YLL041C, strain sdh2, stronger effect = lower value 0.975 | S. cerevisiae deletion strains, locus YLR027C, strain aat2, stronger effect = lower value 0.992 | S. cerevisiae deletion strains, locus YLR039C, strain RIC1, stronger effect = lower value 1.04 | S. cerevisiae deletion strains, locus YLR058C, strain SHM2, stronger effect = lower value 0.994 | S. cerevisiae deletion strains, locus YLR102C, strain apc9, stronger effect = lower value 1 | S. cerevisiae deletion strains, locus YLR113W, strain HOG1, stronger effect = lower value 0.999 | S. cerevisiae deletion strains, locus YLR221C, strain rsa3, stronger effect = lower value 0.973 | S. cerevisiae deletion strains, locus YLR258W, strain gsy2, stronger effect = lower value 0.992 | S. cerevisiae deletion strains, locus YLR262C, strain YPT6 (second series), stronger effect = lower value 0.959 | S. cerevisiae deletion strains, locus YLR262C, strain YPT6, stronger effect = lower value 1.05 | S. cerevisiae deletion strains, locus YLR268W, strain sec22, stronger effect = lower value 0.953 | S. cerevisiae deletion strains, locus YLR320W, strain mms22, stronger effect = lower value 1 | S. cerevisiae deletion strains, locus YLR330W, strain CHS5, stronger effect = lower value 1.02 | S. cerevisiae deletion strains, locus YLR342W, strain FKS1 (second series), stronger effect = lower value 1.02 | S. cerevisiae deletion strains, locus YLR342W, strain FKS1, stronger effect = lower value 0.993 | S. cerevisiae deletion strains, locus YLR357W, strain rsc2, stronger effect = lower value 0.987 | S. cerevisiae deletion strains, locus YLR370C, strain arc18, stronger effect = lower value 0.978 | S. cerevisiae deletion strains, locus YLR371W, strain rom2, stronger effect = lower value 1 | S. cerevisiae deletion strains, locus YLR384C, strain iki3, stronger effect = lower value 0.987 | S. cerevisiae deletion strains, locus YLR418C, strain cdc73, stronger effect = lower value 0.971 | S. cerevisiae deletion strains, locus YML016C, strain PPZ1, stronger effect = lower value 0.992 | S. cerevisiae deletion strains, locus YML032C, strain rad52, stronger effect = lower value 0.988 | S. cerevisiae deletion strains, locus YML120C, strain ndi1, stronger effect = lower value 0.982 | S. cerevisiae deletion strains, locus YML124C, strain tub3, stronger effect = lower value 0.989 | S. cerevisiae deletion strains, locus YMR058W, strain fet3, stronger effect = lower value 0.969 | S. cerevisiae deletion strains, locus YMR078C, strain ctf18, stronger effect = lower value 0.978 | S. cerevisiae deletion strains, locus YMR125W, strain sto1, stronger effect = lower value 0.995 | S. cerevisiae deletion strains, locus YMR129W, stronger effect = lower value 0.981 | S. cerevisiae deletion strains, locus YMR205C, strain PFK2, stronger effect = lower value 1.01 | S. cerevisiae deletion strains, locus YMR223W, strain ubp8, stronger effect = lower value 1.01 | S. cerevisiae deletion strains, locus YMR231W, strain pep5, stronger effect = lower value 0.989 | S. cerevisiae deletion strains, locus YMR263W, strain SAP30, stronger effect = lower value 0.989 | S. cerevisiae deletion strains, locus YMR307W, strain GAS1, stronger effect = lower value 1.03 | S. cerevisiae deletion strains, locus YNL067W, strain RPL9B, stronger effect = lower value 0.988 | S. cerevisiae deletion strains, locus YNL071W, strain lat1, stronger effect = lower value 0.985 | S. cerevisiae deletion strains, locus YNL128W, strain TEP1, stronger effect = lower value 1 | S. cerevisiae deletion strains, locus YNL153C, strain GIM3, stronger effect = lower value 0.988 | S. cerevisiae deletion strains, locus YNL183C, strain NPR1, stronger effect = lower value 0.908 | S. cerevisiae deletion strains, locus YNL209W, strain ssb2, stronger effect = lower value 0.983 | S. cerevisiae deletion strains, locus YNL233W, strain BNI4, stronger effect = lower value 1.01 | S. cerevisiae deletion strains, locus YNL248C, strain rpa49, stronger effect = lower value 0.925 | S. cerevisiae deletion strains, locus YNL250W, strain rad50, stronger effect = lower value 0.988 | S. cerevisiae deletion strains, locus YNL271C, strain bni1, stronger effect = lower value 0.985 | S. cerevisiae deletion strains, locus YNL298W, strain CLA4, stronger effect = lower value 0.985 | S. cerevisiae deletion strains, locus YNL307C, strain MCK1, stronger effect = lower value 0.997 | S. cerevisiae deletion strains, locus YNL322C, strain KRE1 (second series), stronger effect = lower value 0.97 | S. cerevisiae deletion strains, locus YNL322C, strain KRE1, stronger effect = lower value 1 | S. cerevisiae deletion strains, locus YNR049C, strain mso1, stronger effect = lower value 0.974 | S. cerevisiae deletion strains, locus YNR052C, strain pop2, stronger effect = lower value 1 | S. cerevisiae deletion strains, locus YOL006C, strain TOP1, stronger effect = lower value 0.981 | S. cerevisiae deletion strains, locus YOL012C, strain htz1 0.702 | S. cerevisiae deletion strains, locus YOL147C, strain pex11, stronger effect = lower value 0.991 | S. cerevisiae deletion strains, locus YOR001W, strain rrp6, stronger effect = lower value 0.943 | S. cerevisiae deletion strains, locus YOR061W, strain CKA2, stronger effect = lower value 0.999 | S. cerevisiae deletion strains, locus YOR069W, strain VPS5, stronger effect = lower value 0.986 | S. cerevisiae deletion strains, locus YOR070C, strain gyp1, stronger effect = lower value 0.992 | S. cerevisiae deletion strains, locus YOR080W, strain dia2, stronger effect = lower value 0.988 | S. cerevisiae deletion strains, locus YOR083W, strain WHI5, stronger effect = lower value 0.934 | S. cerevisiae deletion strains, locus YOR106W, strain vam3, stronger effect = lower value 0.943 | S. cerevisiae deletion strains, locus YOR136W, strain idh2, stronger effect = lower value 0.994 | S. cerevisiae deletion strains, locus YOR144C, strain elg1, stronger effect = lower value 0.993 | S. cerevisiae deletion strains, locus YOR184W, strain ser1, stronger effect = lower value 1 | S. cerevisiae deletion strains, locus YOR231W, strain MKK1, stronger effect = lower value 0.979 | S. cerevisiae deletion strains, locus YOR265W, strain rbl2, stronger effect = lower value 0.985 | S. cerevisiae deletion strains, locus YOR270C, strain vph1, stronger effect = lower value 0.981 | S. cerevisiae deletion strains, locus YOR290C, strain snf2, stronger effect = lower value 0.962 | S. cerevisiae deletion strains, locus YOR316C, strain cot1, stronger effect = lower value 0.985 | S. cerevisiae deletion strains, locus YPL051W, strain arl3, stronger effect = lower value 0.974 | S. cerevisiae deletion strains, locus YPL055C, strain LGE1, stronger effect = lower value 1 | S. cerevisiae deletion strains, locus YPL078C, strain atp4, stronger effect = lower value 0.932 | S. cerevisiae deletion strains, locus YPL106C, strain sse1, stronger effect = lower value 0.961 | S. cerevisiae deletion strains, locus YPL240C, strain hsp82, stronger effect = lower value 0.972 | S. cerevisiae deletion strains, locus YPL241C, strain CIN2, stronger effect = lower value 0.997 | S. cerevisiae deletion strains, locus YPL256C, strain CLN2, stronger effect = lower value 0.964 | S. cerevisiae deletion strains, locus YPR119W, strain clb2, stronger effect = lower value 0.992 | S. cerevisiae deletion strains, locus YPR141C, strain kar3, stronger effect = lower value 0.987 | S. cerevisiae deletion strains, locus YPR163C, strain tif3, stronger effect = lower value 0.988 | S. cerevisiae deletion strains, locus YPR167C, strain met16, stronger effect = lower value 0.989 | S. cerevisiae deletion strains, strain wtn01, stronger effect = lower value 0.95 | S. cerevisiae strains, strain wild type, stronger effect = lower value 1

Reference: PubChem BioAssay AID1159580 (chemical genetic matrix, 2015)
